The whole screen tested about 290,000 compounds, of which about 890 (0.31%) were called active. Rule as the data show it: active = inhibition mostly above about 52% (no sharp cut-off); inactive = mostly below about 76%. For the sample, actives were picked, then their nearest neighbours and some compounds at random.
Experiment: cell-free HIV fusion peptide-binding blockers – biochemical, uHTS, fluorescence dequenching, primary screen (AID 1986)
Conditions: 30 min, stronger effect = higher value
[1] = measured here: repeat confirmation average inhibition, at 18.6 µM

Row | Structure (SMILES) | inhibition (at 20 µM) | inhibition [1] [%]
1 | Cc1nonc1OCCNC(=O)C12CC3CC(CC(C3)C1)C2 | 0.6% (inactive) | 
2 | COC(=O)C1CCCCN1C(=O)c1cccc(OC2CCN(C(=O)C3CC3)CC2)c1 (stereo not given) | 1.5% (inactive) | 
3 | COC(=O)c1sc(N2C(=O)C(O)=C(C(=O)c3ccc(C)o3)C2c2ccc(OC)c(OC)c2)nc1C (stereo not given) | 15.3% (inactive) | 
4 | O=C(OC1CCCCC1)c1ccc2c(c1)C1C=CCC1C(C(=O)O)N2 (stereo not given) | 56.1% (active) | 
5 | Cc1cc(-c2csc(NC(=O)c3ccc(C#N)cc3)n2)c(C)n1Cc1ccco1 | 56.1% (active) | 
6 | COc1ccc(OC)c(C(=O)c2c(C)oc3cc([N+](=O)[O-])c(O)c([N+](=O)[O-])c23)c1 | -0.7% (inactive) | 
7 | Oc1ccc(C=Nc2ccc(N3CCOCC3)cc2)c(O)c1 | 6.1% (inactive) | 
8 | COc1ccc(OCC(=O)Nc2ccncc2)cc1 | 1.1% (inactive) | 
9 | O=C(CN(c1ccc(F)cc1)S(=O)(=O)c1ccc2c(c1)OCCO2)NCC1CCCO1 (stereo not given) | 1.4% (inactive) | 
10 | COc1ccccc1CNc1ccccc1F | -1.2% (inactive) | 
11 | COC(=O)c1ccccc1NC(=O)COC(=O)[C@H](C)NC(N)=O | -2.5% (inactive) | 
12 | Cc1c(C(=O)NC(c2ccccn2)C(F)(F)F)oc2c(F)cccc12 (stereo not given) | 0.9% (inactive) | 
13 | O=C1c2ccccc2C(=O)N1c1ccc(Cl)cc1 | -5.5% (inactive) | 
14 | Cc1ccc(-n2cccc2/C=C2/C(=N)N3C(=NC2=O)SN=C3S(C)(=O)=O)cc1 | 77.1% (active) | 
15 | Cc1ccc(C)c2[nH]c(=O)c(CN(Cc3nnnn3C3CCCCC3)CC3CCCO3)cc12 (stereo not given) | -0.9% (inactive) | 
16 | CN(C)c1nc(N)c([N+](=O)[O-])c(NCc2ccccc2)n1 | -1.3% (inactive) | 
17 | Cc1ccc(NC(=O)c2cc(S(=O)(=O)N3CCOCC3)cn2C)cc1Cl | -0.7% (inactive) | 
18 | N#Cc1c(-c2cccc(Br)c2)cc(-c2ccco2)[nH]c1=O | 81.5% (active) | 
19 | CC1CCc2c(sc(Nc3nc4c(F)cccc4s3)c2C(N)=O)C1 (stereo not given) | 58.8% (active) | 
20 | O=C1CCC(C(=O)Nc2cc(C(F)(F)F)ccc2-n2cncn2)=NN1 | -0.2% (inactive) | 
21 | O=C(Cc1ccc(Cl)cc1)NCC(=O)N1CCN(c2ccccc2)CC1 | 0.4% (inactive) | 
22 | CCc1ccc(-n2cccc2/C=C2/C(=N)N3C(=NC2=O)SN=C3S(C)(=O)=O)cc1 | 74.8% (active) | 
23 | Cc1ccc(C)c(N(C(=O)c2csnn2)C(C(=O)NC2CCCCC2)c2ccncc2)c1 (stereo not given) | -2.4% (inactive) | 

Row | Structure (SMILES) | inhibition (at 20 µM) | inhibition [1] [%]
24 | Nc1nc(-c2ccco2)c(-c2ccco2)s1 | 1.2% (inactive) | 
25 | CN(C)Cc1c(O)ccc2c1O/C(=C\C=C\c1ccccc1)C2=O | 77.7% (active) | 124
26 | Cc1cc(C)c2nc(-c3ccccn3)cc(C(=O)Nc3ccc(S(=O)(=O)Nc4cc(C)on4)cc3)c2c1 | 59% (inactive) | 21.6
27 | CCCCC(=O)Nc1cccn2ncnc12 | 0.2% (inactive) | 
28 | CCOC(=O)c1ccc(N2C(=O)c3n[nH]c(C)c3C2c2ccco2)cc1 (stereo not given) | -0.8% (inactive) | 
29 | CSc1cccc(NC(=O)CCCOc2ccccc2)c1 | -0.1% (inactive) | 
30 | CC(C)(C)OC(=O)N1CCC(c2cc(=O)n3[nH]c(-c4ccc(Cl)cc4)cc3n2)CC1 | -1.3% (inactive) | 
31 | COc1ccc(OC)c(CNC(=O)CCSCc2ccc(F)cc2Cl)c1 | 0% (inactive) | 
32 | COc1ccc(Cl)cc1Nc1nc(C)nc2c1nnn2Cc1ccccc1 | -1% (inactive) | 
33 | CCn1c(SCC(=O)Nc2cc(C)on2)nnc1-c1ccc(S(=O)(=O)N2CCN(C)CC2)cc1 | -2.9% (inactive) | 
34 | O=C(NN=C1CCN(Cc2ccccc2)CC1)c1cc2ccccc2cc1O | 56% (active) | 
35 | Cc1ccc(C=C2C(Cl)=C(Cl)C(Cl)=C2Cl)cc1 | 53.9% (active) | 
36 | Oc1sc(C=Nc2ccccc2)c2ccccc12 | 24.4% (inactive) | 
37 | COc1cccc(/C=N/NC(=O)c2oc3nc(-c4ccccc4)cc(-c4ccco4)c3c2N)c1 | 54.2% (active) | 55.5
38 | O=C(CN1C(=O)/C(=C/c2ccco2)SC1=S)Nc1ccc(O)c(C(=O)O)c1 | 58.3% (active) | 
39 | O=[N+]([O-])c1cccc(S(=O)(=O)c2ccc(N3CCCCC3)c([N+](=O)[O-])c2)c1 | 2.4% (inactive) | 
40 | COC(=O)N=Nc1c(O)n(Cc2ccccc2)c2ccccc12 | -1.9% (inactive) | 
41 | COc1cc(/C=N/NC(N)=O)ccc1OCC(=O)Nc1ccc(C)c(C)c1 | 11.1% (inactive) | 
42 | Cc1cc(S(=O)(=O)N2CCCC2)c(C)s1 | -1.2% (inactive) | 
43 | CCCCc1ccc(-c2csc(/C(C#N)=C/c3ccc(C)o3)n2)cc1 | 0.2% (inactive) | 
44 | COc1ccccc1C(=O)Nc1ccccn1 | 0.9% (inactive) | 
45 | Cc1ccc2c(c1)S/C(=C/c1ccc[n+](C)c1)N2CCO | -0.9% (inactive) | 
46 | CC(=O)N1CC=C2C(C#N)=C(N)C(C#N)(C#N)[C@H](c3ccoc3)[C@H]2C1 | 29% (inactive) | 

Row | Structure (SMILES) | inhibition (at 20 µM) | inhibition [1] [%]
47 | S=C(Nc1ccc(Oc2ccccc2)cc1)N1CCOCC1 | -0.2% (inactive) | 
48 | COc1ccc(C(=O)NNC(=O)Cc2ccc(Cl)cc2)cc1 | 0.6% (inactive) | 
49 | CC(C)(C)OC(=O)N1CCC(c2c(C(=O)NC3CC3)cnn2-c2ccc(Cl)cc2)CC1 | 3.6% (inactive) | 
50 | O=c1c2cccc3c(N4CCOCC4)ccc(c32)c2nc3ccccc3n12 | 113% (active) | 
51 | CN1Cc2sc(NC(=S)NC(=O)c3ccccc3)c(C#N)c2CC1(C)C | 70.3% (active) | 
52 | COc1ccccc1/C=c1\sc2nc(-c3ccco3)nn2c1=O | 36.3% (inactive) | 
53 | CCOC(=O)CC1C(=O)NCCN1c1nc2ccc(C)cn2c(=O)c1/C=C1\SC(=S)N(CC(C)C)C1=O (stereo not given) | 109% (active) | 147
54 | COc1ccc(CCNC2CC(=O)N(CCc3ccccc3)C2=O)cc1 (stereo not given) | 0.5% (inactive) | 
55 | COc1cc(/C=C(\C#N)c2nc(-c3cc4ccccc4oc3=O)cs2)ccc1O | 31.9% (inactive) | 
56 | Cc1cc[n+](-c2[nH]c(=O)sc2/C=N/N=C(\[O-])c2ccccc2)cc1 | 10.5% (inactive) | 
57 | CCCOc1c(Br)cc(C(N)=O)cc1OCC | -1.3% (inactive) | 
58 | Cc1cc(CSc2ccccc2)ccc1NC(=O)c1ccc(Cl)c([N+](=O)[O-])c1 | 1.8% (inactive) | 
59 | CC1=CSC2=NC(=O)/C(=C\c3cccn3-c3ccc([N+](=O)[O-])cc3)C(=N)N12 | 0.3% (inactive) | 
60 | O=[N+]([O-])c1ccccc1OCCCNCc1ccccc1 | 1.6% (inactive) | 
61 | CC(N=C(NS(=O)(=O)c1ccc(Cl)cc1)c1ccccc1)C(=O)O (stereo not given) | -0.1% (inactive) | 
62 | O=C(O)c1ccccc1Nc1ccccc1C(=O)O | 4% (inactive) | 
63 | COc1c2ccccc2c(OC)c2ccccc12 | 1.5% (inactive) | 
64 | COC(=O)c1c(/N=C/NOCc2ccc(Cl)cc2)sc2c1CCN(c1ncc(C(F)(F)F)cc1Cl)C2 | -1.7% (inactive) | 
65 | CC(NCCc1ccc(S(N)(=O)=O)cc1)C(=O)NCCc1ccc(F)cc1 (stereo not given) | 0.6% (inactive) | 
66 | COc1ccc(-c2csc(/C(C#N)=C\c3ccc(O)c([N+](=O)[O-])c3)n2)cc1OC | 62.9% (inactive) | 9.1
67 | O=C(Cc1ccc([N+](=O)[O-])cc1)Nc1ccc2c(c1)OCO2 | 0.9% (inactive) | 
68 | Cc1nc2c(C(=O)NCCc3ccccc3Cl)c[nH]n2c(=O)c1Cl | 56.9% (active) | 
69 | O=C(O)CCNc1cc(N2CCN(C(=O)c3ccco3)CC2)c2noc3c2c1C(=O)c1ccccc1-3 | 54.7% (active) | 

Row | Structure (SMILES) | inhibition (at 20 µM) | inhibition [1] [%]
70 | O=C1/C(=C/c2ccc(N3CCCC3)cc2)NC(=S)N1C1CC1 | 65.9% (active) | 83.2
71 | COc1ccc(CNC(=O)Cc2cn(C)c3ccccc23)c(OC)c1 | 0% (inactive) | 
72 | O=C(O)CCCN1C(=O)/C(=C/c2ccncc2)SC1=S | -0.7% (inactive) | 
73 | NC(=O)c1c(Nc2nc3c(F)cccc3s2)sc2c1CCCC2 | 59.5% (active) | 
74 | C/C=C\C=C/C(=O)Nc1cccc(C2=NOC3(C2)C[C@H](C(N)=O)N(C(=O)c2ccc(OC)cc2)C3)c1 (stereo not given in full) | 5.2% (inactive) | 
75 | CN(CC(=O)Nc1ccc(F)c(F)c1F)c1ncnc2sccc12 | 0.3% (inactive) | 
76 | C=CCN1C(=O)/C(=C/c2ccc(N(C)C)cc2)S/C1=N\c1nnc(CC)s1 | 61.5% (active) | 
77 | CC(=O)Nc1ccc(S(=O)(=O)Nc2nc3ccccc3nc2Nc2ccc(S(N)(=O)=O)cc2)cc1 | 37.9% (inactive) | 
78 | CC(C)c1ccc(C(=O)NCc2ccc(Cl)cc2)cc1 | -2.4% (inactive) | 
79 | CCC(C)NC(=O)c1ccccc1NC(=O)COc1ccc(OC)cc1 (stereo not given) | 1% (inactive) | 
80 | CCNC(=O)COc1ccc(OCc2ccccc2)cc1 | 2% (inactive) | 
81 | O=C(Nc1ccnn1C1CCN(Cc2ccc(Cl)cc2)CC1)C1CCCC1 | 1.4% (inactive) | 
82 | CNC(=O)c1c(C)[nH]c(=S)c(C#N)c1-c1ccco1 | 4.3% (inactive) | 
83 | O=C(N/N=C\c1ccc2c(c1)OCO2)c1ccc(Cn2cc(Br)c([N+](=O)[O-])n2)o1 | -2.8% (inactive) | 
84 | O=C(NCc1ccco1)c1ccc(Cl)nc1 | -2% (inactive) | 
85 | CN(C)CCNc1oc(-c2ccccc2F)nc1C#N | 0.5% (inactive) | 
86 | COc1ccc(NC(C)C(=O)Nc2ccc(C#N)cc2)cc1Cl (stereo not given) | 0.7% (inactive) | 
87 | CCCC(=O)NC(Nc1ccc(S(=O)(=O)Nc2cc(C)on2)cc1)(C(=O)OCC)C(F)(F)F (stereo not given) | -1.8% (inactive) | 
88 | CC1CCN(S(=O)C23CC4CC(CC(C4)C2)C3)CC1 (stereo not given) | 1.3% (inactive) | 
89 | COc1ccc(C(=O)N/N=C(\C)c2ccc3c(c2)C2C=CCC2C(c2ccccc2)N3)cc1 (stereo not given) | 16.5% (inactive) | 
